Results from PubChem BioAssay (NCI).
Compounds without any hit were thinned out: in the full panel of roughly 83,000, 20% have a hit.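 Interpretation: 100, growth as untreated; towards 0, rising growth inhibition; 0, no net growth; 0 to -100, cell death. Compounds scoring below 10 were considered active.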 The source made the active and inactive calls.

These compounds were tested on HL-60(TB) leukemia (assay: NCI-60 one-dose screen, 48 h (100 = growth as untreated, 0 = no growth, -100 = all killed)). Settings: 10 µM unless noted.
In the case of `COc1ccc(-c2nc3ccccn3c2/C=C/C(=O)c2cc(OC)c(OC)c(OC)c2)cc1OC`, the growth is reported as 9.67% (active).
`CN(C)c1ccc(/C=N\Nc2cc(=O)[nH]c3ccc(Cl)cc23)cc1` was tested, and the growth was 98.2% (inactive).
`Clc1ccc2c(N3CCN(c4ccnc(NC5CCCCC5)n4)CC3)ccnc2c1` was tested, and the growth was -13.8% (active).
`C[C@@H]1N=C(c2ccc(Cl)cc2Cl)Nc2nc3ccccn3c2C1=O` was tested, and the growth was 0.461% (active).
With `Nc1ccn(C2OC(F)(CO)C(O)C2F)c(=O)n1` (stereo unspecified) the growth was 12.2% (inactive).
`COc1cc(C(=O)/C=C/c2ccc(OCCCCCC[P+](c3ccccc3)(c3ccccc3)c3ccccc3)cc2)cc(OC)c1OC` was tested, and the growth was 11.5% (inactive).
In the case of `CN1C(=O)N(C)C2C1NN=c1s/c(=C\c3ccsc3)c(=O)n12` (stereo unspecified), the growth is reported as 5.85% (active).
For `O=C(/C=C/c1cn(-c2ccccc2)nc1-c1ccccc1)CCC(=O)NO`, the growth was 98.3% (inactive).
With `CCn1c(CSc2nc3ccccc3c(=O)n2CCc2ccccc2)n[nH]c1=S` the growth was 90.9% (inactive).
`Brc1cnc2ccccc2c1` was tested, and the growth was 89.1% (inactive).
With `Cc1ccc2c(c1)=C/C(=C\c1cc(-c3ccccc3)[nH]c1O)C(=O)N=2` the growth was -4.3% (active).
With `COc1ccc2cc(-c3nc4ccccc4[nH]3)c(=O)oc2c1` the growth was 81.2% (inactive).
`COc1ccc2c(c1)O/C(=C\c1cccc(OCC(=O)Nc3nc4c(s3)CCCC4)c1)C2=O` was tested, and the growth was 27.4% (inactive).
For `CCOC(=O)c1sc(Nc2ncccn2)nc1-c1ccccn1`, the growth was 109% (inactive).
For `O=C(O)c1ccccc1Oc1cc(-c2ccco2)nc(OCCN2CCOCC2)n1`, the growth was 105% (inactive).
In the case of `CN1C(=O)/C(=C\c2nc([P+](c3ccccc3)(c3ccccc3)c3ccccc3)c(N3CCOCC3)o2)SC1=S`, the growth is reported as -15.1% (active).
With `C#CC#CC#CC#CC#CC#CC#CC#CC[C@@H]1OC[C@@H](COC(=O)O[C@@H](C(=O)O[C@H]2C[C@@]3(O)[C@@H](OC(=O)c4ccccc4)[C@@H]4[C@]5(OC(C)=O)CO[C@@H]5C[C@H](O)[C@@]4(C)C(=O)[C@H](OC(C)=O)C(=C2C)C3(C)C)[C@@H](NC(=O)c2ccccc2)c2ccccc2)O1` the growth was 2.63% (active).
For `Oc1ccccc1C=Nc1ccc(N2CCN(c3ccccc3)CC2)cc1`, the growth was 54.6% (inactive).
For `COc1ccc(CC2c3cc(OC)c(OC)cc3CC[N+]2(C)CCC(=O)OCCCCCOC(=O)CC[N+]2(C)CCc3cc(OC)c(OC)cc3C2Cc2ccc(OC)c(OC)c2)cc1OC` (stereo unspecified), the growth was 82.9% (inactive).
With `CC(=O)O.CN1[CH-]N(Cc2ccc(C#N)cc2)c2ccccc21.[Ag+]` the growth was 102% (inactive).
In the case of `CCOC(=O)c1ccc(NCCC(=O)O)cc1`, the growth is reported as 96.4% (inactive).
In the case of `Cc1cc(C)nc(SC2=C(Nc3cccc(Cl)c3)C(=O)N(Cc3ccccc3)C2=O)n1`, the growth is reported as 18.1% [30 µM] (inactive).
In the case of `NS(=O)(=O)c1ccc(Nc2nc(O)c(/C=C3\C=Nc4ccccc43)s2)cc1`, the growth is reported as 95.4% (inactive).
For `COc1cc(C2C(C#N)=C(N)OC3=C2C(=O)c2ccccc2C3=O)cc(OC)c1O` (stereo unspecified), the growth was 90.9% (inactive).
`COc1ccc(C2Nc3nc(SC)nc(N)c3N=C3c4ccccc4CCC32)cc1` (stereo unspecified) was tested, and the growth was 71.1% (inactive).
For `CC(=O)c1c(C)[nH]c(-c2nc3ccc(N4CCN(C)CC4)cc3[nH]2)c1-c1ccc2c(c1)OCCO2`, the growth was -0.621% (active).
`COc1ccc2c(c1)CC[C@@H]1[C@@H]2CC[C@]2(C)[C@@H](O)C(=O)C[C@@H]12` was tested, and the growth was 108% (inactive).
`CCO/C=N/C1=C(C#N)C(c2ccc(Cl)cc2)c2sc3c(F)cccc3c2O1` (stereo unspecified) was tested, and the growth was 56.2% (inactive).
In the case of `Nc1ccc(CC[C@H]2CCC/C=C/[C@@H]3C[C@H](O)C[C@H]3[C@H](O)/C=C/C(=O)O2)cc1`, the growth is reported as -8.51% (active).
In the case of `CCN(CC)Cc1cc(Nc2nc(NC3CCC(N(C)C)CC3)c3ccccc3n2)ccc1OC` (stereo unspecified), the growth is reported as 69% (inactive).
With `CC1(C)COB(OCC(C)(C)COB2OCC(C)(C)CO2)OC1` the growth was 101% (inactive).
In the case of `Cc1c(C(=O)O)c(=O)n(-c2ccccc2)n1C`, the growth is reported as 109% (inactive).
`N#C/C(=N\Nc1ccccc1)C(=O)Nc1cc(-c2ccccc2)nn1-c1ccccc1` was tested, and the growth was 35.4% (inactive).
`S=C(NCc1ccccc1)N1CCC(CCCC2CCN(C(=S)NCc3ccccc3)CC2)CC1` was tested, and the growth was 89.7% (inactive).
With `CCOC(=O)c1ccccc1SC(C[N+](=O)[O-])c1ccccc1` (stereo unspecified) the growth was 89.7% (inactive).
With `C1=C\CCCCN2CC[C@H]3[C@H](CCCC/C=C\CCCN4C[C@@H](CCCCC/1)C[C@@H]3C4)C2` the growth was -35.5% (active).
